Bioassay records: PubChem BioAssay, National Center for Advancing Translational Sciences (NCATS)
The sample as a whole holds a higher share of hits than the screen did.
HT1080NT lethal – kills 2HG-producing HT-1080-NT fibrosarcoma cells; HT-1080-NT fibrosarcoma viability, CellTiter-Glo ATP luminescence, 48 h; AID 686970; Potency, µM (titrated, usually from 46.1 µM), inactives show at the top dose activity, negative = less viability, usual class: cytotoxic; 1.6% of 360,000 active;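 note: NT is the 2HG producing partner of a matched IDH1 knockdown line; potency is the fitted concentration of half-maximal effect; 0% = DMSO-treated cells and -100% = media-only wells without cells; nearly all actives have a fitted effect of over 55% in size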
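A 48-hour cytotoxicity screen used HT-1080-NT cells plated 2 hours before compound delivery. ATP-based CellTiter-Glo luminescence measured viability, normalized to DMSO and no-cell controls.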
HT1080 IDH1KD tx – toxicity to HT-1080 IDH1 knockdown cells (counter line); 2% of 360,000 active; Potency, µM (series often up to 46.1 µM), for inactives: at the top dose activity, negative = toxicity, most hits filed as cytotoxic; AID 686971; HT-1080 IDH1 knockdown viability, ATP luminescence, 48 h;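 note: potency is the fitted concentration of half-maximal effect; 0% = DMSO wells and -100% = cell-free medium wells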
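% activity derives from luminescence (CellTiter-Glo), normalised to DMSO and no-cell wells. HT-1080-IDH1KD cells, 750/well, had 48 h compound exposure at 37 °C.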
DT40 TDP1 CPT – DT40-hTDP1 cell growth loss with CPT; chicken DT40 Tdp1-/-;hTDP1 cells + 20 nM CPT, ATP luminescence, 48 h; Potency, µM (series often up to 46.2 µM), for inactives: at the highest dose activity change, negative = growth inhibition, actives largely listed as inhibitors; 12% of 420,000 active; AID 686979; note: potency is the fitted concentration of half-maximal effect; nearly all actives have a fitted effect of over 55% in size
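Cell growth measured by CellTiter-Glo luminescence after a minimum 48 h, 37 C compound exposure with 20 nM CPT in Tdp1-knockout DT40 cells stably expressing hTDP1, seeded 400/well; qHTS titration format.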
12-LOX inh – inhibitors of human 12S-lipoxygenase ALOX12 | P18054 | purified 12hLO, xylenol orange hydroperoxide absorbance | Potency, µM (highest dose often 108 µM), for the others: top-dose activity change, negative = inhibition, most hits filed as inhibitors | 1.1% of 580,000 active | AID 1671190; note: potency is the fitted concentration of half-maximal effect
Target sequence (P18054 whole entry, looked up): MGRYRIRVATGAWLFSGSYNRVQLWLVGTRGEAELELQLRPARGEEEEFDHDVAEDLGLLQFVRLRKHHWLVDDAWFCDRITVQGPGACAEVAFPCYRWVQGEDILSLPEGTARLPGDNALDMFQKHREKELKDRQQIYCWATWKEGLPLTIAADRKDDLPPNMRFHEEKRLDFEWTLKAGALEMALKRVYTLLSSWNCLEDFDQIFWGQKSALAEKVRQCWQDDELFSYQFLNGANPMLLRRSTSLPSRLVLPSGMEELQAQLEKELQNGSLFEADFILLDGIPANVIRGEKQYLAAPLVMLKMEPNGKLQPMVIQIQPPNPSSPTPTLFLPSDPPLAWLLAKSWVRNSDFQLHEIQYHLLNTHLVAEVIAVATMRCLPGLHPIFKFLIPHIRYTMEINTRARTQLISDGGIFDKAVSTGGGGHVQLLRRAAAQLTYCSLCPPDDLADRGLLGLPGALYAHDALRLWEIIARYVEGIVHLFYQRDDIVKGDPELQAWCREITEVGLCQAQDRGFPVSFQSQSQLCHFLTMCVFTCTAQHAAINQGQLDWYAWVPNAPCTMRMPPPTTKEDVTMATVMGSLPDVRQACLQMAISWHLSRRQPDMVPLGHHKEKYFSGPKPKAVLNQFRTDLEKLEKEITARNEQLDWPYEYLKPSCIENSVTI
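Purified human 12hLO at 150 nM in 25 mM Hepes, 0.01% Triton X-100, pH 7.0, preincubated 15 min at room temperature with compound. Reaction started with 40 uM arachidonic acid, 30 min at room temperature. Hydroperoxide measured by Fe-xylenol orange, 573/405 nm absorbance ratio.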
DT40 TDP1 no CPT – qHTS for Inhibitors of human tyrosyl-DNA phosphodiesterase 1 (TDP1): qHTS in cells in absence of CPT. DT40 Tdp1-/- hTDP1 cells, no CPT, ATP luminescence, 48 h. Potency, µM (highest dose often 46.2 µM), inactives show at the top dose activity change, negative = growth inhibition, most hits filed as inhibitors. 15% of 420,000 active; note: potency is the fitted concentration of half-maximal effect; nearly all actives have a fitted effect of over 55% in size
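DT40 Tdp1-/-;hTDP1 cells, no CPT (DMSO vehicle only), 400 cells/well; compounds pin-transferred; ≥48 hr, 37 °C; CellTiter-Glo 30 min RT dark, luminescence read.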
IL1B secr inh – inflammasome signaling inhibition, IL-1 beta readout; activity change, % at 57.5 µM; 4.7% of 360,000 active; THP-1 LPS/ATP IL-1B secretion, AlphaLISA, 16 h; stronger effect = lower value; in the data active = activity change below about -50%; inconclusive = mostly about -30% to -49%
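Secreted IL-1B measured by AlphaLISA bead assay after 16 h compound exposure of THP-1 cells; compounds (final up to 57.5 uM) added 1 h before LPS (250 ng/mL) and ATP (1.25 mM) stimulation; lower signal means less secretion.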
* = called active by the depositor; ? = inconclusive; / = no result given; ! = not confirmed by another sample; [ ] = remark or other dose. Unless noted, calls come from the whole dose curve; as a rule, active = well fitted curve in the direction sought with a large enough effect; inconclusive = small, poorly fitted or top-dose-only effect, or another doubt; inactive = no such curve, though single readings can be large; an effect the other way counts as inactive or inconclusive. Unless noted, % is set by controls: 0 for no effect and ±100 for the full control effect.

SMILES	HT1080NT lethal	HT1080 IDH1KD tx	DT40 TDP1 CPT	12-LOX inh	DT40 TDP1 no CPT	IL1B secr inh
COC(=O)C1=CN(c2ccc(F)cc2)C(N)=C(C#N)C1c1ccccc1 (stereo unspecified)	-27%	?	?	45µM*	21µM*	0
O=C(COCc1cc(-c2ccc3c(c2)OCO3)on1)N1CCN(c2ccc(F)cc2)CC1	-3%	-2%	-1%	-5%	?	-10
Cc1c(Cl)cccc1NC(c1ccc(F)cc1)c1nnc(-c2ccccc2)o1 (stereo unspecified)	/	/	?	-20%	23µM*	/
CCCC(O)(c1ccc(OC)cc1)C(CN1CCOCC1)c1ccccc1 (stereo unspecified)	-6%	-13%	?	-17%	?	-5
Cc1cccc(-n2ncc3c2CCCC3NC(=O)c2ccncc2)c1C (stereo unspecified)	0%	-9%	-7%	-7%	0.23µM*	18
CCn1c(N2CCN(C(=O)C34CC5CC(CC(C5)C3)C4)CC2)nc2ccccc21	?	?	29µM*	/	26µM*	?
O=C(COc1ccccc1[N+](=O)[O-])Nc1ccc(N2CCN(C(=O)c3cccs3)CC2)cc1	-19%	?	4.6µM*	351%	6.5µM*	?
Cn1c(=O)c2c(ncn2CC(COCc2ccccc2F)OCc2ccccc2F)n(C)c1=O (stereo unspecified)	/	/	/	44%	/	/
C[C@@H](CN1CCC(Cc2ccccc2)CC1)[C@@H](O)c1ccc(O)cc1	-1%	-12%	23µM*	?	7.3µM*!	-21
CCOC(=O)C1=CCN(S(=O)(=O)c2ccccc2F)C1c1ccc(Cl)cc1 (stereo unspecified)	-19%	-16%	?	-4%	?	10
COCCN(Cc1cc2cccc(C)c2[nH]c1=O)C(=O)c1ccc(OC)c(OC)c1	/	/	/	15%	/	/
O=C(C[C@@H]1C/C=C\C[C@@H](Cc2ccc(F)cc2)C(=O)OC[C@H]2CCCN2C1=O)N[C@H](CO)Cc1ccccc1	1%	1%	?	-4%	21µM*	-5
CCOc1ccc(OCC)c(NC(=O)CSc2nc3c(c(=O)n(C)c(=O)n3C)n2CC)c1	4%	-9%	?	2%	23µM*	1
COc1cccc(C2=NN(C(=O)c3ccccc3)C(O)(C(F)(F)F)C2)c1 (stereo unspecified)	-6%	-15%	16µM*	-15%	21µM*	-10
CCOc1ccc(NCC(=O)c2ccc(C)cc2)cc1	-20%	-29%	?	?	?	-81*
COc1cccc(CCC(=O)N(C)C2CCc3nnc(C)n3CC2)c1 (stereo unspecified)	/	/	/	49%	/	/
COC(=O)[C@@]12C[C@@H](CC(=O)NCC34CC5CC(CC(C5)C3)C4)C(=O)N(Cc3ccccc3)C1=CCC(C)(C)C2	?	?	?	-28%	21µM*	-29
NC(=O)CC(NC(=O)Cc1cccc2ccccc12)c1ccc(N2CCc3ccccc3C2)c([N+](=O)[O-])c1 (stereo unspecified)	-27%	-18%	16µM*	?	?	?
N#Cc1ccc(C(C(=O)NC2CCCCC2)n2c(=O)c(-c3ccco3)nc3ccccc32)cc1 (stereo unspecified)	-8%	-3%	15µM*	-29%	16µM*	?
CC1CCCC(NC(=O)CCC2CCCO2)C1 (stereo unspecified)	/	/	/	-4%	/	/
COc1ccc(Br)cc1/C=N/Nc1cccc(C(=O)O)c1	-1%	11%	-18%	?	-14%	19
CC1=C(C(=O)Nc2ccccc2)C(c2ccc(O)cc2)n2nc(SCc3ccccc3)nc2N1 (stereo unspecified)	/	/	-17%	0%	-29%	/
CCOC(=O)c1c(N)sn(-c2ccccc2C)c1=S	-13%	-2%	23µM*	?	26µM*	-24
Cc1ccc(S(=O)(=O)NC(C)CN2CCOCC2)cc1F (stereo unspecified)	/	/	/	-19%	/	/
COc1ccc(S(=O)(=O)N2CCCC(C(=O)Nc3cccnc3)C2)cc1Cl (stereo unspecified)	1%	?	16µM*	?	15µM*	-15
SMILES	HT1080NT lethal	HT1080 IDH1KD tx	DT40 TDP1 CPT	12-LOX inh	DT40 TDP1 no CPT	IL1B secr inh
CC(C)OC(=O)c1ccc2cc(C(=O)OC(C)C)ccc2c1	/	/	/	-27%	/	/
NC(=O)c1ccc(NC(=O)CCc2ncc(-c3ccc(F)cc3F)o2)cc1	/	/	/	-3%	/	/
O=C(NCCc1ccccc1)c1cccc2c(-c3cccnc3)coc12	?	6%	-18%	21%	-25%	-15
Cc1cccc(N2CCN(C(c3cccs3)c3nnnn3C(C)(C)C)CC2)c1C (stereo unspecified)	11%	-26%	18µM*	19%	22µM*	-3
OCCN(CCO)c1nc2sc3c(c2c2nc(-c4ccccc4)nn12)CCCC3	/	/	/	-21%	/	/
O=C(N/N=C/c1cccc([N+](=O)[O-])c1O)c1cccs1	?	?	0.73µM*	-19%	1µM*	66
CCC(=O)Nc1ccc(/C=C(\C(C)=O)C(=O)c2ccccc2)cc1	18µM*	16µM*	?	?	23µM*	-98*
CCn1c(SCC(=O)NCc2ccco2)nnc1C1CCCC1	29%	12%	7%	0%	21%	-14
Cc1ccc(C(=O)n2nc(-c3ccc(C)cc3)nc2N)cc1	/	/	/	-7%	/	/
O=C(Nc1ccc2nc(N3CCN(C4CCCCC4)CC3)cc(C(=O)O)c2c1)c1ccc(Cl)cc1	/	/	/	13µM*	/	/
COCCOC(=O)C1=C(C)N=C2SC=C(CC(=O)N3CCCCC3C)N2C1c1ccccc1 (stereo unspecified)	/	/	/	51%	/	/
CCOc1cc(CNCc2cc(OC)cc(OC)c2)ccc1OC	?	?	13µM*	?	8.2µM*	-58*
Cc1cccc(NC(C)C(=O)Nc2sccc2C#N)c1C (stereo unspecified)	/	/	/	-23%	/	/
COc1ccc(C(=O)N2C[C@@H](Oc3cccnc3)C[C@H]2C(N)=O)c(OC)c1	/	/	/	1%	/	/
Cc1n[nH]c(C)c1CCCCOc1ccccc1	-11%	0%	?	-10%	?	21
Cc1ccc(C)c(NC(=O)Cn2c(=O)n(Cc3cccs3)c(=O)c3cccnc32)c1	/	/	18µM*	?	13µM*	/
Cc1c(NC(=O)c2ccco2)cccc1-c1nc2cccnc2s1	-13%	-2%	21µM*	-5%	?	58
COc1ccc(CN(C)[C@H]2C[C@H]3c4[nH]c5ccccc5c4CCN3C[C@H]2[C@H](C)O)cc1	-13%	-12%	?	29%	18µM*	-26
CC(=O)c1c(C)[nH]c(C(=O)OCn2nnc3ccccc3c2=O)c1C	-9%	-11%	16µM*	-11%	16µM*	13
